Experimental findings from PubChem BioAssay are described below.

Structures are written as SMILES. Values without a mark were called inactive. Calls of active or inactive are those of the source.

This assay can be described thus: plasmodial surface anion channel blockers, osmotic lysis – cell-based, P. falciparum Indochina, OD700, 18 h, primary screen (AID 1157). As to conditions: P. falciparum Indochina infected erythrocytes, osmotic lysis OD700, 18 h; higher = more signal, called active from +8 up or from −8 down.
As to `C=CC[C@@]12N=C(c3ccc(OCCCO)cc3)O[C@@H]1c1ccccc1N(CCS(=O)(=O)c1ccccc1)C2=O`, the z-score is 8.56 (active).

Turning to `CN(C)CCCNC(=O)[C@@]1(C)c2ccccc2C(=O)N(Cc2cc(C(F)(F)F)cc(C(F)(F)F)c2)[C@H]1c1ccc(CO)cc1`, the z-score is 0.327.

With `CC(C)NC(=O)[C@@]1(C)c2ccccc2C(=O)N(C(C)C)[C@H]1c1ccc(CO)cc1`, the z-score is 0.255.

`O=C(N1CCCCC1)[C@@]1(Cc2ccccc2)COC(c2ccc(OCCCO)cc2)=N1`: the z-score is 0.42.

Regarding `O=C1C[C@@](C(=O)NCC(F)(F)F)(c2ccc([N+](=O)[O-])cc2)[C@@H](c2ccc(CO)cc2)N1C1CCCCC1`, the z-score was -0.0879.

`O=C1c2ccccc2[C@](Cc2ccccc2I)(C(=O)NCc2ccccc2)[C@H](c2ccc(CO)cc2)N1C1CCCCC1`: the z-score is -1.34.

Consider `C=CC[C@@]1(C(=O)N2CCCCC2)N=C(c2ccc(OCCCO)cc2)O[C@@H]1c1ccccc1`, for which the z-score is 1.97.

Turning to `C=CCOC(=O)[C@@H]1[C@H]2C(=O)O[C@H](c3ccccc3)[C@H](c3ccccc3)N2[C@H](c2ccc(OCCOC(=O)[C@H]3C[C@H]4C(=O)N[C@@H](CCCC[N+](C)(C)C)C(=O)N4[C@H]3c3ccc(O)cc3)cc2)[C@@]12C(=O)Nc1ccc(I)cc12`, the z-score is 0.792.

For the molecule `C[C@H]1ON(c2ccc(C(=O)OC(C)(C)C)cc2)[C@@H](c2ccc(O)cc2)[C@@H]1C(=O)N1C(=O)OC[C@@H]1c1ccccc1`, the z-score is 0.428.

For `Cc1c(NC(=O)/C(C#N)=C/C=C/c2ccccc2[N+](=O)[O-])c(=O)n(-c2ccccc2)n1C`, the z-score is 0.0839.

Regarding `CC(C)(C)OC(=O)CC[C@]1(C(=O)NCCN2CCOCC2)N=C(c2ccc(OCCCO)cc2)O[C@H]1c1ccccc1N=[N+]=[N-]`, the z-score was 6.62.

For `CCOC(=O)[C@H]1C/C=C/C[C@H](C(=O)OCC)C(=O)O[C@H]2[C@@H](OC)O[C@H](CO)[C@@H](OC(=O)Nc3ccc(OC)cc3)[C@@H]2OC1=O`, the z-score was 0.385.

Take `O=C1NC(=O)C2C1C=CC(C(O)c1c(F)cccc1Cl)N2Nc1ccccn1` (centres undefined): the z-score is 0.828.

As to `COc1ccc([Si](C)(C)[C@@H]2[C@@H](CCO)O[C@]3(C(=O)N(Cc4cccc(N5C(=O)c6ccccc6Oc6ccccc65)c4)c4ccccc43)[C@H]2C)cc1`, the z-score is 1.77.

`Cc1ccc(S[C@]2(C(=O)NCc3ccccc3)CC(=O)N(C(C)C)[C@@H]2c2ccc(CO)cc2I)cc1`: the z-score is 0.301.

As to `CC(C)CCC[C@@H](C)[C@H]1CC[C@@]2(C)C3=C(CC[C@]12C)[C@@]1(C)CC[C@H](OC(=O)c2ccc(Br)cc2)C(C)(C)C1CC3` (some centres undefined), the z-score was -2.39.

Take `NC(=O)N1C(=O)C2C(C1=O)C1C=C(c3ccc(CO)cc3)C2C(C2CC2)N1Cc1sc2ccccc2c1Cl` (centres undefined): the z-score was 1.39.

For `C=CCN1C(=O)[C@@]2(O[C@@H](CCn3cc([C@H](O)c4ccccc4)nn3)[C@H]([Si](C)(C)c3ccc(OC)cc3)[C@H]2C)c2ccccc21`, the z-score was 0.916.

Regarding `CC1CC/C=C\[C@H]2OC34C=CCN(CCN5CCOCC5)C(=O)[C@H]3N(CCO)C(=O)[C@@H]4C2C(=O)O1` (some centres undefined), the z-score was 0.38.

`C=CCOC(=O)[C@H]1[C@@H]2C(=O)O[C@@H](c3ccccc3)[C@@H](c3ccccc3)N2[C@@H](c2ccc(OCCOC(=O)[C@H]3C[C@H]4C(=O)N[C@@H](Cc5ccccc5)C(=O)N4[C@H]3c3ccc(O)cc3)cc2)[C@]12C(=O)Nc1ccc(I)cc12`: the z-score was 1.06.

Consider `COc1ccc(C#Cc2ccc3c(c2)[C@]2(C(=O)N3)[C@H](C(=O)N3CCc4cc(OC)c(OC)cc4C3)[C@H]3C(=O)O[C@H](c4ccccc4)[C@H](c4ccccc4)N3[C@@H]2c2ccc(O)cc2)cc1`, for which the z-score is 0.296.

As for `O=C1O[C@@H](c2ccccc2)[C@@H](c2ccccc2)N2[C@@H](c3ccccc3OCCO)[C@]3(C(=O)Nc4ccccc43)[C@@H](C(=O)NC[C@H](O)c3ccccc3)[C@H]12`, the z-score is 1.87.

Regarding `C[C@]1(C(=O)NC2CC2)c2ccccc2C(=O)N(Cc2ccc(OC(F)(F)F)cc2)[C@H]1c1ccc(CO)cc1`, the z-score was 0.0105.

Take `NC(=O)NCC#Cc1ccc2c(c1)[C@]1(C(=O)N2)[C@H](C(=O)Nc2nc3ccccc3s2)[C@H]2C(=O)O[C@H](c3ccccc3)[C@H](c3ccccc3)N2[C@@H]1c1ccc(O)cc1`: the z-score was 1.19.
